PubChem BioAssay (EPA / NIEHS)
Results filed as inconclusive are left out. Active and inactive are the calls of the source. How the source made its calls: active means hit-call score of the fitted dose curve at least 0.9, where 1 is the maximum; inconclusive means response in the unintended direction; inactive means score below 0.9.

Assays:
[1] = target: Cellular tumor antigen p53 (Homo sapiens) (UniProt P04637); experiment: TOX21_p53_BLA_p2_ratio: Tox21 HCT-116 p53 Agonism Beta-lactamase Assay, Ratio, Phase 2 (AID 2283592)
How it was run: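 First, HCT116 reporter cells settle for 5 h at 37C. Next, DMSO compound solutions are pinned in (217-fold dilution) and left 16 h. Finally, CCF4-AM substrate is loaded 2 h at room temperature and the 460/530 nm ratio read.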

[2] = TOX21_p53_BLA_p3_viability: Viability Assessment in the Tox21 HCT-116 p53 Agonism Beta-lactamase Assay, Phase 3 (AID 2283593);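 further: cells exposed to compound for 16 h before reading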
How it was run: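 HCT116 cells, 4000/well, dosed 5 h after plating by pin transfer (217-fold dilution from DMSO stock) and incubated 16 h at 37C, 5% CO2. Viability read as ATP luminescence with CellTiter-Glo after 30 min at room temperature.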

[3] = target: Cellular tumor antigen p53 (Homo sapiens) (UniProt P04637); experiment: TOX21_p53_BLA_p3_ratio: Tox21 HCT-116 p53 Agonism Beta-lactamase Assay, Ratio, Phase 3 (AID 2283596)
How it was run: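 Cells were seeded at 4000/well, rested 5 h at 37C, then dosed with DMSO compound solutions (217-fold dilution) for 16 h. CCF4-AM substrate was loaded for 2 h at room temperature, and the 460/530 nm emission ratio was fitted for gain of signal versus DMSO.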

[4] = TOX21_p53_BLA_p4_viability: Viability Assessment in the Tox21 HCT-116 p53 Agonism Beta-lactamase Assay, Phase 4 (AID 2283597);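 further: hits lower the luminescence signal meaning cytotoxicity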
How it was run: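 4000 HCT116 cells per well; 5 h attachment; compounds from DMSO, 217-fold dilution; 16 h at 37C. Then CCF4-AM, 2 h RT, followed by CellTiter-Glo, 30 min RT, luminescence. Decrease = cytotoxicity.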

[5] = target: Cellular tumor antigen p53 (Homo sapiens) (UniProt P04637); experiment: TOX21_p53_BLA_p5_ratio: Tox21 HCT-116 p53 Agonism Beta-lactamase Assay, Ratio, Phase 5 (AID 2283599)
How it was run: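 HCT-116 p53-bla cells (4000/well) plated 5 h, dosed with compound (217-fold DMSO dilution) for 16 h at 37 C; CCF4-AM substrate 2 h at room temperature. Activity is the 460/530 nm emission ratio (405 nm excitation), fitted in gain-of-signal direction versus DMSO.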

Measured: outcome

Cellular tumor antigen p53 (Homo sapiens), sequence (P04637 whole entry, looked up): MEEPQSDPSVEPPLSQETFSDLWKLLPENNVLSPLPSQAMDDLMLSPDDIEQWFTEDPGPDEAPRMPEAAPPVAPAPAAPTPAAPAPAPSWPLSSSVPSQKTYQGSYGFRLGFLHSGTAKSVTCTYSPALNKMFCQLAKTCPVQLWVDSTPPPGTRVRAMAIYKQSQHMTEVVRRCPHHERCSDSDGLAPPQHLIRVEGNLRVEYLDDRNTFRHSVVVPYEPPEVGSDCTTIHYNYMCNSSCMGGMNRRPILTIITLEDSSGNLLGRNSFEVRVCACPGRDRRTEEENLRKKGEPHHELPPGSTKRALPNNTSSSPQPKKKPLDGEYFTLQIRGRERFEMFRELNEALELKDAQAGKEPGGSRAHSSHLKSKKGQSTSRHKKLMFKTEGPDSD

ClC=CCCl
inactive: all assays above

CC(C)NCC(O)c1ccccc1Cl (configuration not stated)
inactive: [1] | [2] | [3]

CNC(C)Cc1ccccc1 (configuration not stated)
not listed: [4]
inactive: all other assays above
